This is a sample that favours compounds with a hit; in the whole collection about 3.2% have one here.
VACV mCherry inh: qHTS for Stage-Specific Inhibitors of Vaccinia Orthopoxvirus: mCherry Reporter Primary qHTS. Potency, µM (highest dose often 36.5 µM), for inactives: at the top dose activity change, negative = inhibition, hits mostly inhibitors. 310,000 compounds, 0.63% hits. Vaccinia virus mCherry reporter infection, fluorescence; calls by dose curve; tested in A549 cells; note: nearly all actives have a fitted effect of over 35% in size
FMDV inh: High Throughput Screening for Foot and Mouth Disease Virus Antivirals. Potency, µM (top dose mostly 57.9 µM), inactives show top-dose activity change, negative = inhibition, hits mostly inhibitors. 410,000 compounds, 1.2% hits. FMDV antiviral cell-based qHTS; calls by dose curve; tested in HEK293T cells; note: read-out not given here; nearly all actives have a fitted effect of over 45% in size
LASV entry inh: qHTS for Inhibitors of binding or entry into cells for Lassa Virus; AID 540256, 2011; Lassa virus pseudotype entry inhibition, cell reporter; Potency, µM (top dose mostly 37.9 µM), inactives show top-dose activity change, negative = inhibition, actives largely listed as inhibitors; 300,000 compounds, 1.2% hits; calls by dose curve; tested in HEK293 cells; note: nearly all actives have a fitted effect of over 50% in size
Vaccinia Venus: qHTS for Stage-Specific Inhibitors of Vaccinia Orthopoxvirus: Venus Reporter Primary qHTS. Vaccinia virus Venus reporter expression, fluorescence. Potency, µM (series often up to 36.5 µM), inactives show top-dose activity change, negative = inhibition, most hits filed as inhibitors. 330,000 compounds, 0.46% hits. AID 720580, 2013; calls by dose curve; tested in A549 cells; note: nearly all actives have a fitted effect of over 30% in size
Marburg entry inh: qHTS for inhibitors of binding or entry into cells for Marburg Virus; Marburg virus pseudotyped entry inhibition, cell reporter; Potency, µM (doses to about 37.8 µM), for inactives: at the top dose activity change, negative = inhibition, hits mostly inhibitors; 300,000 compounds, 1.8% hits; AID 540276, 2011; calls by dose curve; tested in HEK293 cells
An asterisk follows results filed as active; i = inactive; ? = inconclusive; . = no result shown; [ ] = dose if it differs, or a comment. % is set by controls: 0 for no effect and ±100 for the full control effect; potency is the fitted concentration of half-maximal effect.

SMILES | VACV mCherry inh | FMDV inh | LASV entry inh | Vaccinia Venus | Marburg entry inh
Cc1ccc(-n2c(O)c(/C=N/Nc3ccc(S(=O)(=O)N4CCOCC4)cc3[N+](=O)[O-])c3ccccc3c2=O)c(C)c1 | i | 10µM* | ? | -29.8% | ?
COc1ccc2oc(=O)c(-c3nc(-c4cc(OC)c(OC)c(OC)c4)no3)cc2c1 | -7.5% | -20.0% | 12.1%[46.1 µM] | -3.2% | .
COc1ccc(/C=C/C(=O)c2c(O)n(CCC3=CCCCC3)c(=O)[nH]c2=O)cc1 | -9.6% | 35.5µM* | ? | -5.8% | ?
Oc1c(Cl)cc(Cl)cc1/C=C/c1ccc2cccc(O)c2n1 | 2.51µM* | -25.0% | ? | 182.1% | ?
Cc1ccc(NC(=O)C(c2ccccc2)N(C)C)cc1Cl (stereo not given) | i | 74.2% | ? | -13.6% | 11.2µM*
CC(CCc1ccc(O)cc1)N1CCOc2c(O)cc(-c3nc4ccccc4s3)cc2C1 (stereo not given) | ? | -8.2% | . | -32.9% | .
CCC(C)N(C(=O)COC(=O)c1ccc(N)c([N+](=O)[O-])c1)C1CCS(=O)(=O)C1 (stereo not given) | i | -29.1% | . | -10.5% | .
CC(C)c1c(C(=O)NCc2ccncc2)cnn1-c1nccc(-c2cccs2)n1 | -8.1% | 3.3% | . | -6.2% | .
COc1ccc(Oc2c(Cl)cnn(-c3ccc(Cl)c(Cl)c3)c2=O)cc1 | . | 28.2µM* | ? | -28.8% | ?
Cc1ccc(NC(=S)NC(=O)c2ccc(F)cc2)cc1S(=O)(=O)Nc1ccccc1Cl | ? | 5.9% | ? | ? | 1.12µM*
COc1ccc(NC(=O)C2(C)CCN2Cc2ccccc2OC(F)F)cc1OC (stereo not given) | 9.8% | -28.6% | . | -0.3% | .
CCC1(c2ccc(Cl)cc2)NC(=O)N(CC(=O)NCc2ccc(F)cc2)C1=O (stereo not given) | -25.1% | -13.6% | ? | -25.0% | ?
COCCCNC(=O)c1sc2ncnc(N3CCc4ccccc4C3)c2c1C | . | ? | ? | . | 8.2µM*
CN(CC(=O)Nc1c(Cl)cccc1Cl)C(=O)Cc1ccsc1 | -19.7% | -8.5% | -10.1% | -8.2% | 7.3%
Cc1ccccc1CN1N=C(/C=C/c2ccccc2)CCC1=O | -16.4% | ? | 7.94µM* | -12.4% | 6.6%[14.2 µM]
Nc1nc(CN2CCCCCC2)nc(Nc2ccc(F)cc2)n1 | -7.9% | -6.0% | 8.3% | 0.1% | 4.1%[46.1 µM]
CCN(CC)C(=O)C1=C(C)N(Cc2ccccc2)C(=O)C(CC(=O)NC2CC2)C1 (stereo not given) | i | ? | . | -10.2% | .
O=C1c2cccc3cccc(c23)C(=O)N1CCO | -13.6% | -14.0% | . | 1.2% | .
CC[C@@H](C)[C@@H](C(=O)N1CCN(C(=O)OC(C)(C)C)CC1)n1cc(CCCCNC(=O)OC(C)(C)C)nn1 | -1.5% | 12.6µM* | . | -3.1% | .
Cn1nc(C(F)(F)F)c2cc(NC(=O)OCc3ccc(F)cc3)sc21 | ? | ? | 12.6% | -28.8% | -3.5%
CC(C)C[C@@H]1COc2cccc(N3CCCC3)c2S(=O)(=O)N1 | . | . | 23.3%[46.1 µM] | . | .
COc1ccc([C@]23Cc4cc(OC)c(OC)cc4[C@H](O2)C2=C(CC4(CCCCC4)OC2=O)O3)cc1 | . | . | . | . | 2.0%[14.2 µM]
COCCN(C)C(=O)c1cnn(-c2nccc(-c3cc(C)sc3C)n2)c1C | -10.5% | 44.1% | . | 5.7% | .
COc1cc(CNC(C)(C)CO)cc(Br)c1OCc1ccccc1 | -13.3% | -14.0% | ? | -12.1% | ?
COc1cc2sc3cc(NCc4ccc5c(c4)OCO5)ccc3c(=O)c2cc1OC | ? | 13.6% | . | ? | .
SMILES | VACV mCherry inh | FMDV inh | LASV entry inh | Vaccinia Venus | Marburg entry inh
O=[N+]([O-])c1ccc(-c2cnc(SC(c3ccccc3)c3ccccc3)[nH]2)cc1 | ? | ? | 3.55µM* | ? | ?
Cc1ccc(NC(=O)CCCn2c3ccccc3c(=O)c3cc(C)ccc32)c(Br)c1 | -8.7%[7.34 µM] | -28.2% | 2.82µM* | -15.4%[7.34 µM] | .
Cc1ccc(NC(=O)c2noc3c2CCCCC3)cc1 | . | -33.3% | 14.6µM* | . | ?
CCOc1ccccc1-c1cc(C(=O)N/N=C/c2ccc(O)c(OC)c2)c2ccccc2n1 | 12.6µM* | ? | 7.08µM* | 9.7% | ?
COc1ccc(C(=O)C2CCCN(Cc3ccc4nonc4c3)C2)cc1F (stereo not given) | -3.1% | -19.5% | ? | -16.4% | -26.2%[46.1 µM]
O=[N+]([O-])/C=C\c1ccc(N2CCOCC2)cc1 | . | 17.8µM* | . | . | .
C/C(=N/NC(=O)COc1ccc(C(C)(C)C)cc1)c1ccc(N2CCOCC2)cc1 | i | -3.2% | 0.562µM* | -13.5% | -4.3%
Cn1cnc([N+](=O)[O-])c1S(=O)(=O)Oc1ccccc1 | -13.6% | 25.1µM* | ? | -7.3% | ?
Cc1cccc(COCC(Cc2ccccc2)N2CCN(C(=O)c3ccc(Cl)c(Cl)c3)CCC2=O)c1 (stereo not given) | ? | ? | 14.6µM* | ? | -44.8%
O=c1nc(N/N=C/c2c[nH]c3ccccc23)cn[nH]1 | -26.6% | 7.7% | ? | -17.2% | 8.91µM*
Oc1cc2c(cc1O)[C@H]1c3ccccc3CNC1CC2 (stereo not given in full) | . | . | . | . | 15.8µM*
COc1ccc(CN(C2CCCC2)S(=O)(=O)c2ccc(-n3cnnn3)cc2)cc1 | ? | -11.7% | -23.3% | -29.1% | ?
CN(C)c1ccc(/C=C/c2ccc3c4ccccc4ccc3[n+]2-c2ccccc2)cc1 | i | 12.6µM* | 11.2µM* | i | ?
Clc1ccc2nc(-c3ccc(Cl)nc3)[nH]c2c1 | i | 25.8% | ? | -18.4% | 7.94µM*
COc1ccc(/C=N/NC(=O)CN(CCc2ccccc2)S(=O)(=O)c2ccc(NC(C)=O)cc2)cc1OC | i | -10.2% | ? | -5.9% | ?
CNc1ccc(Br)cc(C(=O)/C=C/c2cccc(Cl)c2Cl)c1=O | . | 20µM* | . | . | .
Cc1oc2ncn(C)c(=O)c2c1C(=O)NCc1ccccc1 | -13.6% | 13.8% | -3.6%[46.1 µM] | -2.7% | .
COc1ccc(CCN=C(N)C(C)c2ccccc2)cc1OC (stereo not given) | -12.0% | -18.9% | 2.3% | -3.3% | -2.8%
COC(=O)C1=C(C(=O)OC)SC(=C2C(=S)C(C)(C)N(C(=O)CC(C)C)c3ccccc32)S1 | . | 0.0% | -9.7% | . | -10.0%
CC1(C)C[C@H](n2[nH]c(=O)c3c2NC(=O)CS[C@@H]3c2ccccc2)CCO1 | . | . | . | . | 13.9%
c1cnc(Sc2ccc3nnnn3n2)nc1 | ? | 16.9% | -6.5%[46.1 µM] | ? | -26.2%[46.1 µM]
CCOC(=O)[C@H](C)N1[C@H](C)[C@H](c2ccccc2)Oc2ccc(Cl)cc2S1(=O)=O | ? | 0.0% | . | -6.3% | .
CC(C)(C)c1ccc(O)c(N=Cc2cccc([N+](=O)[O-])c2)c1 | i | . | . | -10.1% | .
Cc1nc(Nc2nc3ccccc3o2)nc2c1CCC2 | . | ? | ? | . | 7.3µM*
COc1ccc(/C=C2\CN(Cc3ccccc3)C/C(=C\c3ccc(OC)c(O)c3)C2=O)cc1O | 7.94µM* | -12.4% | ? | ? | ?
CC(=O)Nc1ccc(S(=O)(=O)N(C)CC(=O)OCC(=O)NNC(=O)c2ccccc2F)cc1 | -14.8% | 4.47µM* | -2.5% | -5.3% | -3.7%
COc1cc2c(cc1OC)C(C)N(C(=O)c1cc3c(C)cc(C)cc3[nH]1)CC2 (stereo not given) | i | -18.0% | ? | -11.4% | 3.16µM*

Source: PubChem BioAssay
